Most compounds without a hit are left out; they make up all but 2.2% or so of the library.
HEK293 tox = qHTS of GLP-1 Receptor Inverse Agonists: Cytotox Screen; Potency, µM (series often up to 38.3 µM), inactives show top-dose activity change, negative = inhibition, usual class: inhibitors; hit rate 0.13% among 410,000; HEK293 cAMP-luciferase reporter cells, luminescence, 24 h;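 also: loss of luciferase light is scored as toxicity; potency is read from the fitted curve at half-maximal effect; % is scaled to controls: 0 for no effect and ±100 for the full control effect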
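MLSMR compounds, 24 hr on cells at 37 deg C/5% CO2; luminescence after luciferase reagent (12 min RT). Inhibition counted as the undesired cytotoxic outcome.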
MmCpn inh = Inhibitors of TCP-1 ring complex (TRiC) of Methanococcus maripaludis (MmCpn): qHTS; Chaperonin Mm-Cpn (Methanococcus maripaludis); hit rate 0.031% among 330,000; purified Mm-Cpn ATPase, ADP Transcreener TR-FRET; Potency, µM (highest dose often 76.9 µM), without a hit: at the top dose activity, negative = inhibition, usual class: inhibitors; AID 504842, 2011; also: potency is read from the fitted curve at half-maximal effect; % is scaled to controls: 0 for no effect and ±100 for the full control effect; nearly all actives have a fitted effect of over 80% in size
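ATP (10 uM final) was added to archaeal chaperonin (25 nM final) after 10 min exposure to test compound at 37°C; after 30 min further incubation, ADP was detected by competitive TR-FRET.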
GLP-1R inv ag = qHTS of GLP-1 Receptor Inverse Agonists (Inhibition Mode) | HEK293 GLP-1R CRE-luciferase, luminescence, 24 h; GLP-1R form is constitutively active | Glucagon-like peptide 1 receptor (Homo sapiens), P43220 | Potency, µM (highest dose often 38.3 µM), for inactives: top-dose activity change, negative = inhibition, most hits filed as inhibitors | hit rate 1.6% among 410,000; also: potency is read from the fitted curve at half-maximal effect; % is scaled to controls: 0 for no effect and ±100 for the full control effect; nearly all actives have a fitted effect of over 55% in size
Target sequence (P43220 whole entry, looked up): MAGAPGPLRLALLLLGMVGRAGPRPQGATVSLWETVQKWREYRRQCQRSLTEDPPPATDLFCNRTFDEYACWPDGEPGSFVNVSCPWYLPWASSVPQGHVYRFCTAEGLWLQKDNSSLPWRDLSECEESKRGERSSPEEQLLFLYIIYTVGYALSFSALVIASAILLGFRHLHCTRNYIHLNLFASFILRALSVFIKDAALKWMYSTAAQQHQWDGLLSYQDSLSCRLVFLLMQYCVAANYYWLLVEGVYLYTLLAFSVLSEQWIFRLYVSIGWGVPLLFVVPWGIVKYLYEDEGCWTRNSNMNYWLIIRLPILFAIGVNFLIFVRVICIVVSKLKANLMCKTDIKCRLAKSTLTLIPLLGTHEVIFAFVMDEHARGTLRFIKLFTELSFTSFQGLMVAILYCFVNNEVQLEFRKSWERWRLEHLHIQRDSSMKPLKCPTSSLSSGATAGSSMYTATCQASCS
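Luminescence readout: a drop in cAMP-driven luciferase signal flags inverse agonism at a constitutively active GLP-1R stably expressed in HEK293. Compound exposure lasted 24 hr at 37 deg C, 5% CO2.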
GLP1R ag = qHTS of GLP-1 Receptor Agonists; Glucagon-like peptide 1 receptor (Homo sapiens), P43220; HEK293 GLP-1R CRE-luciferase, luminescence, 4-6 h; cells express a hypersensitive GLP-1R form; Potency, µM (highest dose often 45.6 µM), for inactives: at the top dose activation, hits mostly activators; hit rate 0.007% among 380,000; AID 624172, 2012; also: potency is read from the fitted curve at half-maximal effect; % of control where 0% means no effect
CCT modulator = High-Throughput Screening for Modulators of Cytosolic Chaperonin Activity; purified chaperonin ATPase assay, HTRF ADP detection, 30 min; activity change, % (test concentration not listed), hits read low; hit rate 0.3% among 360,000; AID 651819, 2012; in the data active = activity change below about -30%; also: % is scaled to controls: 0 for no effect and ±100 for the full control effect
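First, chaperonin was dispensed at 40 nM or 20 nM final depending on batch activity. Next, compounds were pinned at 76 uM and ATP added at 10 uM. After 30 min at 37 °C, ADP detection reagents ran 30 min at ambient temperature.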
uPA generation = qHTS for Inhibitors of Cell Surface uPA Generation | hit rate 0.31% among 330,000 | Potency, µM (doses to about 38.3 µM), for inactives: at the highest dose activity change, negative = inhibition, usual class: inhibitors | cell surface uPA generation assay, qHTS; active = well fitted inhibition curve with a large enough effect; inconclusive = small, poorly fitted or top-dose-only effect; inactive = no such curve, though single readings can be large or run the other way; tested in mouse RAW 264.7 cells; also: potency is read from the fitted curve at half-maximal effect; % is scaled to controls: 0 for no effect and ±100 for the full control effect; nearly all actives have a fitted effect of over 55% in size
* marks the source's active call; other numbers are inactive results; ? = inconclusive; / = no result shown. Unless noted, calls follow the shape of the dose curve; as a rule, active = well fitted curve in the direction sought with a large enough effect; inconclusive = small, poorly fitted or top-dose-only effect, or another doubt; inactive = no such curve, though single readings can be large; an effect the other way counts as inactive or inconclusive.

SMILES	HEK293 tox	MmCpn inh	GLP-1R inv ag	GLP1R ag	CCT modulator	uPA generation
Cn1cc(CN2CCC(CO)CC2)c(-c2ccc(Oc3ccccc3)cc2)n1	-14%	-2%	10µM*	3%	1	3%
CN(C)C(=O)CCc1ccc2c3c([nH]c2c1)[C@]1(CCC2CCCC2)[C@@H](C(=O)N2CCOCC2)C[C@H](CC(=O)NCCCn2ccnc2)C(=O)N1CC3	5%	-1%	3%	7%	-3	4%
O=C(COc1ccccc1-c1ccccc1)N/N=C/c1ccc2ccccc2c1	?	-2%	1µM*	21%	0	-13%
Cc1cc(-c2ccccc2)nc(SCC(=O)c2cccc([N+](=O)[O-])c2)n1	4%	0%	0%	10%	0	-6%
c1ccc2c(c1)oc1c(NCCCn3ccnc3)ncnc12	-6%	0%	23%	-2%	-3	9%
Cc1cnn(CCC(=O)NNC(=S)NCC(C)C)c1	?	-2%	?	0%	-9	0%
Cc1ccc(C(C)C)c(OCC(=O)Nc2cccc(S(=O)(=O)NC3=NCCCCC3)c2)c1	0%	0%	?	5%	-36*	13%
Cc1ccc(NC(=O)CN2C(=O)C3(SCC(=O)N3c3ccc(F)c(F)c3)c3ccccc32)c(C)c1 (centres undefined)	-6%	/	-27%	4%	/	/
CC1CCN(C(=O)c2cccc(NC(=O)c3nsc4ccccc34)c2)CC1	-14%	/	?	/	/	/
CCOc1ccccc1OCCCC(=O)N1CCN(S(=O)(=O)c2ccc(Cl)cc2)CC1	6%	0%	-15%	2%	3	?
Cc1ccc(C)n1-n1cnc2sc3c(c2c1=O)CCCCC3	78%	4%	?	3%	1	-2%
COc1ccc(-c2ccc(=O)n(CC(=O)NCCc3ccccc3)n2)cc1	-35%	/	-62%	/	/	/
CC(C)(CO)NCc1c(OCc2ccc(Cl)cc2)ccc2ccccc12	?	0%	5.6µM*	0%	-1	-10%
COc1ccc(-c2noc(-c3ccccc3NC(=O)c3cc(OC)c(OC)c(OC)c3)n2)cc1	3%	/	9%	/	/	/
COc1cc2c(-c3ccc4[nH]ccc4c3)c(-c3ccc(C#N)cc3)oc(=O)c2cc1OC	33%	3%	23%	15%	-1	2.5µM*
O=C(CSc1nnc(Cc2cccs2)n1Cc1ccco1)Nc1ccc(Br)cc1	11%	0%	3.5µM*	1%	-1	6%
CCNC1CCC(Nc2ccnc3cc(Cl)ccc23)CC1 (centres undefined)	?	/	?	-7%	-1	-1%
CCOc1ccccc1C1c2[nH]c3ccccc3c2C[C@H]2C(=O)N(C3CCN(Cc4ccccc4)CC3)CC(=O)N12 (some centres undefined)	-4%	0%	?	8%	-3	-17%
CCNC(=O)COC(=O)c1cc(=O)[nH]c2ccccc12	0%	-1%	-9%	-12%	-35*	/
Cc1ccc(NC(=S)NCc2ccccc2)cc1S(=O)(=O)N1CCCCC1	-22%	0%	11µM*	2%	-4	?
O=S(=O)(c1ccc(Cl)cc1)c1nc(-c2cccs2)oc1SCc1ccccc1F	9%	/	10µM*	/	/	/
CC1CCN(S(=O)(=O)c2ccc(NC(=O)C3CCN(C(=O)c4ccco4)CC3)cc2)CC1	14%	1%	2.8µM*	9%	0	-5%
O=C(NNC1=C(C(=O)C(F)(F)F)CCC1)c1ccc(Cl)cc1	-25%	0%	0%	1%	-9	2%
CCOC(=O)c1cnc2c(C)c(Cl)ccc2c1N1CCN(CC)CC1	19%	0%	7.9µM*	14%	-4	3%
CCSc1nnc(NC(=O)NC(C)(C(F)(F)F)C(F)(F)F)s1	-22%	0%	10µM*	-1%	-1	1%
SMILES	HEK293 tox	MmCpn inh	GLP-1R inv ag	GLP1R ag	CCT modulator	uPA generation
N=c1nc2n(cc1F)C1OC(CO)C(O)C1O2 (centres undefined)	-19%	/	-20%	-9%	-48*	-10%
O=C(c1cccs1)c1cn(CCOc2ccc(F)cc2)c2ccccc12	0%	/	11µM*	/	/	/
O=C(c1ccccc1)N1N=C(c2ccccc2)CC1c1ccccc1O (centres undefined)	-29%	0%	11µM*	7%	2	0%
O=C(c1ccco1)N(Cc1ccc(Cl)cc1)Cc1ccco1	-5%	-6%	?	-6%	-7	0%
CCN(CCCNC(=O)c1ccc(Sc2ccc(Cl)cc2)c(NC(C)=O)c1)c1ccccc1	-9%	/	10µM*	/	/	/
Cn1c(SCc2ccccc2Cl)nc(=O)c2c1NC(=O)CC2c1cc(F)ccc1F (centres undefined)	-7%	/	-6%	/	/	/
CCc1nc2ccc(C(=O)NCCc3c[nH]c4ccccc34)cn2c1N(C=O)CCC(C)C	?	/	5.6µM*	0%	0	/
C=C(C)COc1ccc(-c2ncnc(C(F)(F)F)c2-c2ccc(OC)cc2)c(O)c1	2%	1%	7.9µM*	18%	-1	1%
COc1ccc(NC(=O)C2CC(=O)N(Cc3ccc(C)cc3)C2)cc1S(=O)(=O)N1CCCCC1 (centres undefined)	7%	2%	17%	8%	0	-15%
COC(=O)/C=C/COc1ccccc1[N+](=O)[O-]	-22%	1%	?	3%	-2	11µM*
CCCCc1nn2c(=O)cc(COC(=O)c3ccc(NC(=O)C4CCCCC4)cc3)nc2s1	0%	/	9%	/	/	/
Cc1ccccc1OCC(=O)Nc1ccc2c(c1)Cc1ccccc1-2	16%	-1%	41%	7%	0	/
COc1ccc2c(c1)c(CC(=O)Nc1ccccc1OC)c(C)n2C(=O)c1ccc(Cl)cc1	6%	-9%	10µM*	15%	-4	-9%
CCC(Oc1ccccc1)C(=O)NC1CCCCCC1 (centres undefined)	13%	0%	10µM*	0%	-1	-2%
COc1ccc(C(=O)C=Cc2ccc3c(c2)OCO3)cc1OC	3%	/	104%	14%	0	/
C[C@H](CO)N1C[C@H](C)[C@H](CN(C)Cc2ccccc2)Oc2ccc(NC(=O)Nc3ccc(F)cc3)cc2C1=O	3%	1%	11µM*	-1%	0	?
CC1=C(C(=O)Nc2cccnc2)C(c2ccccc2)n2nc(SCc3ccccc3F)nc2N1 (centres undefined)	-18%	/	-2%	2%	/	/
c1ccc2c(c1)OCC(c1csc3ncnc(N4CCCC4)c13)O2 (centres undefined)	-4%	2%	?	-4%	-1	-8%
O=C(CCC(=O)N1CCN(c2ccc(Cl)c(Cl)c2)CC1)c1ccccc1	5%	-4%	11µM*	-5%	-1	-10%

Screens from PubChem BioAssay.
